Screening results deposited in PubChem by National Center for Advancing Translational Sciences (NCATS).
Vaccinia Venus = inhibitors of vaccinia virus (Venus reporter) | AID 720580 | Vaccinia virus Venus reporter expression, fluorescence | Potency, µM (series often up to 36.5 µM), without a hit: at the highest dose activity change, negative = inhibition, usual class: inhibitors | 0.46% of 330,000 active; calls by dose curve; tested in A549 cells; further: potency means the concentration at half of the fitted maximal effect; nearly all actives have a fitted effect of over 30% in size
FMDV antiviral = foot and mouth disease virus antiviral activity; FMDV antiviral cell-based qHTS; Potency, µM (highest dose often 57.9 µM), without a hit: at the top dose activity change, negative = inhibition, most hits filed as inhibitors; 1.2% of 410,000 active; AID 1159524; calls by dose curve; tested in HEK293T cells; further: read-out not given here; potency means the concentration at half of the fitted maximal effect; nearly all actives have a fitted effect of over 45% in size
HCMV antiviral = blocks human cytomegalovirus replication; HFF cells, HCMV-luciferase reporter, 72 h; hits give low values; activity change, negative = inhibition, % at 57.5 µM; 4.5% of 410,000 active; in the data active means activity change below about -60%; inconclusive means no clear call, values can overlap the other calls; inactive means above about -39%
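Steps: HFFs plated, 16 h 37C; compounds added; HCMV-luciferase added to MOI 1 PFU/cell; 72 h 37C; OneGlo reagent, 5 min room temperature; luminescence read, normalized to controls.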
Vaccinia mCherry = vaccinia inhibition (mCherry reporter); Vaccinia virus mCherry reporter infection, fluorescence; AID 720579; 0.63% of 310,000 active; Potency, µM (titrated, usually from 36.5 µM), for inactives: top-dose activity change, negative = inhibition, actives largely listed as inhibitors; calls by dose curve; tested in A549 cells; further: potency means the concentration at half of the fitted maximal effect; nearly all actives have a fitted effect of over 35% in size
HCV inh = HCV inhibition. Huh7.5.1 HCVcc-Cre infection, luciferase reporter, 44 h. AID 651820. Potency, µM (top dose mostly 41.8 µM), without a hit: at the highest dose activity change, negative = inhibition, hits mostly inhibitors. 3.4% of 340,000 active; active means well fitted inhibition curve with a large enough effect; inconclusive means small, poorly fitted or top-dose-only effect, or another doubt; inactive means no such curve, though single readings can be large or run the other way; further: potency means the concentration at half of the fitted maximal effect
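HCVcc-Cre virus at an moi near 0.5 was added right after compound to cells cultured 4 h from seeding (1,000 cells/well). Luciferase activity was determined 44 h later, 15 min after substrate addition at RT.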
* = called active by the depositor; [ ] = another dose, or the depositor's remark. This is a sample that favours compounds with a hit; in the whole collection about 7.3% have one here. On the % scale 0 is the no-effect control and ±100 the full control effect.

COc1ccc(CCNC(=O)C(C)n2nc(C)c3sc4ccccc4c3c2=O)c(OC)c1 (stereo unspecified) was read as Vaccinia Venus -18.1%, FMDV antiviral -17.2%, HCMV antiviral -29.9 and Vaccinia mCherry -14.7%.
`CCc1ccc(N(C2C=CS(=O)(=O)C2)S(=O)(=O)c2ccccc2)cc1` (stereo unspecified) gave Vaccinia Venus -21.6%, FMDV antiviral -15.6%, HCMV antiviral -23.9, Vaccinia mCherry -27.0% and HCV inh 6.7%.
`CC(=O)c1ccc(NC(=O)c2nn(C)c3c2COc2ccccc2-3)cc1` gave Vaccinia Venus -8.3%, FMDV antiviral 20.5%, HCMV antiviral -27.2 and Vaccinia mCherry -13.6%.
`CC(=O)/C=C\c1cn(-c2ncc(C(F)(F)F)cc2Cl)c2ccccc12` gave Vaccinia Venus -29.2%, FMDV antiviral 31.6µM*, HCMV antiviral -11.1 and HCV inh inconclusive.
For O=C1Nc2cc(C(=O)NCCN3CCCCCC3)ccc2S/C1=C/c1ccccc1F the results were Vaccinia Venus 12.6µM*, FMDV antiviral -20.7%, HCMV antiviral -23.8 and Vaccinia mCherry inconclusive.
For CC(=O)Nc1ccc(S(=O)(=O)N(C)c2ccc(OCCOc3ccccc3F)cc2)cc1 the results were Vaccinia Venus -7.2%, FMDV antiviral -10.2%, HCMV antiviral 0.0, Vaccinia mCherry -14.3% and HCV inh 10µM*.
Screening COc1cc2nc(C3CCC3)nc(N3CCN(c4ccccn4)CC3)c2cc1OC returned Vaccinia Venus -8.4%, FMDV antiviral 17.8µM*, Vaccinia mCherry -11.3% and HCV inh inconclusive.
CN1CCN(CCc2nc3cc(NC(=O)COc4ccccc4)ccc3n2C)CC1 was read as FMDV antiviral -12.6%, HCMV antiviral -9.0 and HCV inh -18.7%.
For Cc1ccc(C2(C)NC(=O)N(CC(=O)NCCC3=CCCCC3)C2=O)cc1 (stereo unspecified) the results were Vaccinia Venus -5.0%, FMDV antiviral -9.0%, HCMV antiviral -11.1, Vaccinia mCherry -8.0% and HCV inh -27.2%.
For COCCn1c(N)c(C#N)c2nc3ccccc3nc21 the results were FMDV antiviral -7.4%, HCMV antiviral -28.9 and HCV inh -11.0%.
For CCCNC(=O)c1ccc2nc(-c3ccccc3)c(-c3ccccc3)nc2c1 the results were Vaccinia Venus -2.3%, FMDV antiviral -19.8%, HCMV antiviral 30.3, Vaccinia mCherry -4.5% and HCV inh inconclusive.
For CS(=O)(=O)Nc1cccc(-c2nc(NCc3ccccc3)c3ccccc3n2)c1 the results were FMDV antiviral -21.3%.
For CC(C)c1ccc(C(C)NC(=S)NC2CCCCC2)cc1 (stereo unspecified) the results were FMDV antiviral inconclusive, HCMV antiviral -88.7* and HCV inh 11.2µM*.
CC(C)Cn1c(N)c(C(=O)COC(=O)c2ccc(Cl)cc2)c(=O)n(C)c1=O was read as Vaccinia Venus -9.3%, FMDV antiviral -20.1%, HCMV antiviral inconclusive, Vaccinia mCherry inactive and HCV inh inconclusive.
`Cc1cc(C)c(NS(=O)(=O)c2ccc3c(c2)oc(=O)n3C)c(C)c1` gave Vaccinia Venus -12.3%, FMDV antiviral -8.9%, HCMV antiviral inconclusive and Vaccinia mCherry -5.1%.
`Cc1csc2c(N3CCN(S(=O)(=O)c4ccc(Cl)cc4)CC3)ncnc12` gave Vaccinia Venus -9.0%, FMDV antiviral -27.9%, HCMV antiviral 24.1, Vaccinia mCherry -15.5% and HCV inh 13.6%.
`CCc1ccc(NC(=O)CSc2nc3ccccc3c(=O)n2CCCN2CCC(C)CC2)cc1` gave Vaccinia Venus inconclusive, FMDV antiviral inconclusive, HCMV antiviral -107.6*, Vaccinia mCherry inconclusive and HCV inh inconclusive.
`C[C@@H]1CN([C@@H](C)CO)S(=O)(=O)c2ccc(C#CC3CCCCC3)cc2O[C@@H]1CN(C)Cc1cccnc1` gave Vaccinia Venus 10µM*, FMDV antiviral -14.2%, HCMV antiviral -21.6 and Vaccinia mCherry inconclusive.
`CSC1=NCCN1C(=O)c1c(F)cccc1Cl` gave Vaccinia Venus -11.5%, FMDV antiviral -1.8%, HCMV antiviral -99.7*, Vaccinia mCherry inactive and HCV inh 13.0%.
`O=C(Nc1cccnc1)c1ccc(COc2ccccc2Br)cc1` gave FMDV antiviral -29.6%, HCMV antiviral -25.4 and HCV inh inconclusive.
CC[C@@H](CC1CCCCC1)C(=O)N(Cc1ccccc1)c1ccccc1 was read as Vaccinia Venus -10.6%, FMDV antiviral inconclusive, HCMV antiviral inconclusive, Vaccinia mCherry inconclusive and HCV inh 10µM*.
O=C(Nc1nccs1)C1CC=CCC1 (stereo unspecified) was read as Vaccinia Venus -6.3%, FMDV antiviral 11.7%, HCMV antiviral -69.3*, Vaccinia mCherry -11.2% and HCV inh 7.6%.
For Cc1ccc(OCC(=O)N(Cc2ccco2)Cc2ccco2)cc1C the results were Vaccinia Venus -10.3%, FMDV antiviral -6.4%, HCMV antiviral -11.6 and Vaccinia mCherry -1.1%.
For O=C(Nc1ccccc1F)Nc1cc(S(=O)(=O)N2CCOCC2)ccc1N1CCCC1 the results were Vaccinia Venus 6.5%, FMDV antiviral 15.0%, HCMV antiviral -2.5, Vaccinia mCherry inactive and HCV inh -0.2%.
`CCOC(=O)c1c(Nc2ccc(OC)cc2)nnc(-c2ccccc2)c1-c1ccccc1` gave Vaccinia Venus -16.1%, FMDV antiviral inconclusive, HCMV antiviral -20.0 and Vaccinia mCherry -14.7%.
For CCN(CC)S(=O)(=O)c1ccc(OC)c(NC(=O)OCc2ccccc2)c1 the results were Vaccinia Venus -5.4%, FMDV antiviral -5.0%, HCMV antiviral -12.3, Vaccinia mCherry -13.5% and HCV inh -24.5%.
Cc1cccc(N2C(=O)/C(=C/c3cccnc3)SC2=S)c1 was read as Vaccinia Venus -13.5%, FMDV antiviral -16.4%, HCMV antiviral 15.8, Vaccinia mCherry inactive and HCV inh -1.5%.
For COc1ccc(C2C(=O)N(C3CCCCCC3)CC(=O)N2CCc2ccc(OC)c(OC)c2)cc1 (stereo unspecified) the results were Vaccinia Venus 0.1%, FMDV antiviral -6.3%, HCMV antiviral -36.7 and Vaccinia mCherry -11.4%.
COc1ccc(C(=O)Nc2nnc(SCc3cc(=O)n4cc(Cl)ccc4n3)s2)cc1 was read as Vaccinia Venus -13.3%, FMDV antiviral 4.0%, HCMV antiviral 33.5 and Vaccinia mCherry inactive.
Clc1cccc(Cl)c1Cn1cnc(=NCc2ccco2)c2[nH]cnc21 was read as FMDV antiviral 4.4%, HCMV antiviral -71.0* and HCV inh -12.4%.
Screening CCOCCn1c(CN2CCN(c3cccc(Cl)c3)CC2)nc2c1c(=O)n(C)c(=O)n2C returned Vaccinia Venus -12.4%, FMDV antiviral inconclusive, HCMV antiviral -17.7, Vaccinia mCherry -13.9% and HCV inh 15.8µM*.
